Measured values as given in ChEMBL document CHEMBL3988442, “University of Dundee, Small-Polar-MMV Screening Library” (2021).

Target: T1, Aspartate--tRNA(Asp/Asn) ligase (Mycobacterium tuberculosis (strain ATCC 25618 / H37Rv)) (UniProt P9WFW3); further: in the data most compounds retested in dose-response had high values
T1 sequence (whole entry): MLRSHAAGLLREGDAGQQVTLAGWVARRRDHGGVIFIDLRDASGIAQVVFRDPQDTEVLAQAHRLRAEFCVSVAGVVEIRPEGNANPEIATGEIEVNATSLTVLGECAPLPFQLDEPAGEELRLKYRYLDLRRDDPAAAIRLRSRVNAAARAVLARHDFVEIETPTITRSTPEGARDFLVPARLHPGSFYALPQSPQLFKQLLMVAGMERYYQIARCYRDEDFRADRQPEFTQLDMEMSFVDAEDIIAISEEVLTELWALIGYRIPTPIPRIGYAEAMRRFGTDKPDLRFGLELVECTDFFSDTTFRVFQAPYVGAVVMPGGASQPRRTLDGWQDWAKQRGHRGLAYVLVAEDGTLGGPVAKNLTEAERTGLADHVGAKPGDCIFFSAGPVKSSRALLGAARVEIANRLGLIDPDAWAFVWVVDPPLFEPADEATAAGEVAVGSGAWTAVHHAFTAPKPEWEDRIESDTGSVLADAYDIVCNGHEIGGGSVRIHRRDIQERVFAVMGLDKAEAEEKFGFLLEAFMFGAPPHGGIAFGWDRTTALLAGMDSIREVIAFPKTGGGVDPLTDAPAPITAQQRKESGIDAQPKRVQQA
Assay: Assay for Asp RNA synthetase-1 from Mycobacterium tuberculosis
Assay type: functional
Design: scale not given: direction of the effect not stated beside the values
Conditions: 30 µM

| Structure (SMILES) | Percent Effect |
| --- | --- |
| Cc1nn(C)c(Cl)c1C1CCCN1C(=O)c1ccc2c(c1)OCO2 (stereo not given) | -0.434% |
| CCC(C)NC(=O)N1CCCn2cnc(CO)c2C1 (stereo not given) | -2.9% |
| Cc1nn(C)c(Cl)c1CNCc1ccc(OCC(N)=O)cc1 | -2.25% |
| CC(CN1CCCC1)C(=O)N1CCC(c2nccn2CC2CC2)CC1 (stereo not given) | -0.479% |
| CC(C)c1nc(CN(C)CC2CCN(CCO)CC2)no1 | 3.25% |
| COCCNC(=O)[C@H]1CN(Cc2nccs2)C[C@H]2OCC[C@@H]12 | -4.08% |
| O=C(CCOCc1ccccc1)N1CCCC1c1noc(C2CC2)n1 (stereo not given) | 14.9% |
| COCc1nc2cc(NCc3ccc(C)o3)ccc2o1 | 25.1% |
| Cn1ccnc1-c1ccccc1C(=O)N1CCc2c(nc(N)[nH]c2=O)C1 | 2.08% |
| COc1ccc(Br)c(C(=O)N2CCC(c3n[nH]c(C4CC4)n3)CC2)c1 | 0.422% |
| Cn1ccnc1CNC(=O)N(CCCO)C1CCCc2ccccc21 (stereo not given) | 0.809% |
| NC(=O)COc1ccc(CNCc2ccc(F)cc2F)cc1 | -4.09% |
| Cc1[nH]ncc1C(=O)N1CCCC(c2cc(C(F)(F)F)[nH]n2)C1 (stereo not given) | 0.845% |
| C[C@H]1C[C@H]2CN(C(=O)c3ccncn3)CC[C@H]2O1 | -0.436% |
| CCN1CCN(c2ccc(CNC(=O)c3ccc(Cl)o3)cn2)CC1 | -3.07% |
| O=C(c1ccc(C(F)(F)F)nc1)N1CCCC(n2cncn2)C1 (stereo not given) | -4.88% |
| Cc1cc(-c2nnc(SCC(=O)O)n2C(C)c2ccccc2)nn1C (stereo not given) | 2.15% |
| O=S(=O)(CCN1CCOC(Cn2cncn2)C1)c1ccccc1 (stereo not given) | -2.75% |
| Cn1ccnc1CN1CCC2(COCCN(Cc3ccsc3)C2)C1 (stereo not given) | -5.11% |
| CN1CCc2nc(C3CCN(C(=O)CCC4CCCC4)CC3)ncc2C1 | 2.63% |

| Structure (SMILES) | Percent Effect |
| --- | --- |
| Cc1cnn(CCC(=O)N2CCCC(c3nc(C)no3)C2)c1 (stereo not given) | 4.08% |
| CN1CCC(NC(=O)NCc2csc(Br)c2)CC1 | 6.12% |
| CC(O)CC(C)(C)CNC(=O)NCc1cccc(-n2cncn2)c1 (stereo not given) | -1.59% |
| CC1(C)CC(N2Cc3nc(N4CCOCC4)ncc3C2=O)CC(C)(C)N1 | -4.82% |
| CNC(=O)c1cccc(C2CNCCN2C)c1 (stereo not given) | -2.1% |
| COc1cccc2c1OCC(NC(=O)NCc1cccs1)C2 (stereo not given) | 1.53% |
| Cc1cnn(CC2CN(CC(=O)N(C)c3nccs3)CCO2)c1 (stereo not given) | -6.72% |
| Cc1nc(C(C)(C)NC(=O)Nc2cccc(C#N)c2)no1 | -0.287% |
| CN(C)CC(=O)N1CCC2(CC1)COC(COc1ccccn1)C2 (stereo not given) | 2.27% |
| Cc1cnn(C2CCCN(C(=O)CCc3nccs3)C2)c1 (stereo not given) | -2.71% |
| CC(C)N1CCC(Cc2cc(-c3ccccc3C(=O)O)ncn2)CC1 | -0.134% |
| Cc1ccc(N2CCCc3sc(C(=O)NCc4cccnc4)nc32)nn1 | -2.44% |
| Cc1noc(CCCC(=O)NC(C)c2cccnc2)n1 (stereo not given) | -0.922% |
| Cc1cnn(CC2CCCN2C(=O)CCc2c(C)noc2Cl)c1 (stereo not given) | 2.73% |
| Clc1ccc(OCCN2CCN(CCn3cncn3)CC2)cc1 | -1.39% |
| CS(=O)(=O)c1ccc(NC(=O)NCc2ccc3c(c2)CCC3)cn1 | 1.92% |
| Cn1ccnc1CN1CCCN(C(=O)c2ccc(Cl)o2)CC1 | -4.19% |
| O=C(c1ccc(Br)o1)N1CCCC(n2cncn2)C1 (stereo not given) | 5.01% |
| COCC(c1cccc(C(F)(F)F)c1)N(C)C(=O)c1cc(C)no1 (stereo not given) | -1.95% |
| O=C(c1cccn1Cc1cccs1)N1CCN(C2CC2)CC1 | -1.4% |

Target: Shiga toxin 2 (Escherichia coli O157:H7) (UniProt P09385+P09386)
Assay: E. coli 0.157:H7 Shiga Toxin SOP - stx2 screening assay
Assay type: functional
Design: scale not given: direction of the effect not stated beside the values
Conditions: 30 µM

| Structure (SMILES) | Percent Effect |
| --- | --- |
| Cc1nn(C)c(Cl)c1C1CCCN1C(=O)c1ccc2c(c1)OCO2 (stereo not given) | 12% |
| CCC(C)NC(=O)N1CCCn2cnc(CO)c2C1 (stereo not given) | -0.62% |
| Cc1nn(C)c(Cl)c1CNCc1ccc(OCC(N)=O)cc1 | -17.5% |
| CC(CN1CCCC1)C(=O)N1CCC(c2nccn2CC2CC2)CC1 (stereo not given) | -15.6% |
| CC(C)c1nc(CN(C)CC2CCN(CCO)CC2)no1 | -7.83% |
| COCCNC(=O)[C@H]1CN(Cc2nccs2)C[C@H]2OCC[C@@H]12 | 1.98% |
| O=C(CCOCc1ccccc1)N1CCCC1c1noc(C2CC2)n1 (stereo not given) | 22.2% |
| COCc1nc2cc(NCc3ccc(C)o3)ccc2o1 | -21.1% |
| Cn1ccnc1-c1ccccc1C(=O)N1CCc2c(nc(N)[nH]c2=O)C1 | -35.7% |
| COc1ccc(Br)c(C(=O)N2CCC(c3n[nH]c(C4CC4)n3)CC2)c1 | -39.5% |
| Cn1ccnc1CNC(=O)N(CCCO)C1CCCc2ccccc21 (stereo not given) | 1.57% |
| NC(=O)COc1ccc(CNCc2ccc(F)cc2F)cc1 | -18.8% |
| Cc1[nH]ncc1C(=O)N1CCCC(c2cc(C(F)(F)F)[nH]n2)C1 (stereo not given) | 24.8% |
| C[C@H]1C[C@H]2CN(C(=O)c3ccncn3)CC[C@H]2O1 | -34.2% |
| CCN1CCN(c2ccc(CNC(=O)c3ccc(Cl)o3)cn2)CC1 | -41.7% |
| O=C(c1ccc(C(F)(F)F)nc1)N1CCCC(n2cncn2)C1 (stereo not given) | -8.71% |
| Cc1cc(-c2nnc(SCC(=O)O)n2C(C)c2ccccc2)nn1C (stereo not given) | 2.98% |
| O=S(=O)(CCN1CCOC(Cn2cncn2)C1)c1ccccc1 (stereo not given) | -7.21% |
| Cn1ccnc1CN1CCC2(COCCN(Cc3ccsc3)C2)C1 (stereo not given) | -19.8% |
| CN1CCc2nc(C3CCN(C(=O)CCC4CCCC4)CC3)ncc2C1 | -43.2% |

| Structure (SMILES) | Percent Effect |
| --- | --- |
| Cc1cnn(CCC(=O)N2CCCC(c3nc(C)no3)C2)c1 (stereo not given) | 3.29% |
| CN1CCC(NC(=O)NCc2csc(Br)c2)CC1 | 6.77% |
| CC(O)CC(C)(C)CNC(=O)NCc1cccc(-n2cncn2)c1 (stereo not given) | 7% |
| CC1(C)CC(N2Cc3nc(N4CCOCC4)ncc3C2=O)CC(C)(C)N1 | -59.4% |
| CNC(=O)c1cccc(C2CNCCN2C)c1 (stereo not given) | -13.8% |
| COc1cccc2c1OCC(NC(=O)NCc1cccs1)C2 (stereo not given) | 3.63% |
| Cc1cnn(CC2CN(CC(=O)N(C)c3nccs3)CCO2)c1 (stereo not given) | 11% |
| Cc1nc(C(C)(C)NC(=O)Nc2cccc(C#N)c2)no1 | -19.6% |
| CN(C)CC(=O)N1CCC2(CC1)COC(COc1ccccn1)C2 (stereo not given) | -20.6% |
| Cc1cnn(C2CCCN(C(=O)CCc3nccs3)C2)c1 (stereo not given) | 20% |
| CC(C)N1CCC(Cc2cc(-c3ccccc3C(=O)O)ncn2)CC1 | 8.23% |
| Cc1ccc(N2CCCc3sc(C(=O)NCc4cccnc4)nc32)nn1 | -41.7% |
| Cc1noc(CCCC(=O)NC(C)c2cccnc2)n1 (stereo not given) | 31.2% |
| Cc1cnn(CC2CCCN2C(=O)CCc2c(C)noc2Cl)c1 (stereo not given) | -4.86% |
| Clc1ccc(OCCN2CCN(CCn3cncn3)CC2)cc1 | -23.5% |
| CS(=O)(=O)c1ccc(NC(=O)NCc2ccc3c(c2)CCC3)cn1 | -9.09% |
| Cn1ccnc1CN1CCCN(C(=O)c2ccc(Cl)o2)CC1 | 17.7% |
| O=C(c1ccc(Br)o1)N1CCCC(n2cncn2)C1 (stereo not given) | -10.4% |
| COCC(c1cccc(C(F)(F)F)c1)N(C)C(=O)c1cc(C)no1 (stereo not given) | 27.2% |
| O=C(c1cccn1Cc1cccs1)N1CCN(C2CC2)CC1 | -1.86% |
